This passage reports growth results from PubChem BioAssay (NCI).

The panel holds about 83,000 compounds, 20% with a hit somewhere; the sample as a whole holds those more often.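 Negative percent growth values reflect cell death: -40 means 40% of the cells present at the start died, and -100 means all died.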 A number with no mark means an inactive call. Activity calls are given as the source filed them. How the source made its calls: active means growth percent below 10; inactive means the rest.

This test deals with UACC-257 melanoma. Kind of test: NCI-60 one-dose screen, 48 h (100 = growth as untreated, 0 = no growth, -100 = all killed). The settings on record: 10 µM unless noted.
In the case of `Nc1ccc(N(O)/C=C2\C=CC=CC2=O)cc1N`, the growth was 98.7%.
With `Cc1nc2ccc(Nc3nc(N4CCOCC4)nc(N4CCN(C)CC4)n3)cc2n1Cc1ccccc1`, the growth was 82.5%.
For `CC(C)CC(NC(=O)C(CCCN=C(N)N)NC(=O)OCc1ccccc1)C(=O)NC(CNC(=O)/C=C/c1ccccc1)C(C)C` (stereo unspecified), the growth is 107%.
Turning to `CCOC(=O)c1ccc(NCCC(=O)O)cc1`, the growth was 104%.
With `Cc1ccc(-c2cnc3sc4ccc(Cl)cc4n23)cc1` the figure was 112%; with `COc1cc(C)c2c(=O)c3c(oc2c1)C(=O)c1c(O)c(OC)cc(O)c1C3=O`, 54%.
Take `O=C(OCc1ccc2c(Br)cc(Br)c(O)c2n1)c1cc2ccccc2[nH]1`: the growth is -64.6% (active).
`CN1CCN(Cc2ccc(NC(=O)c3cncc(C#Cc4cnc5cccnn45)c3)cc2C(F)(F)F)CC1`: the growth is 3.46% (active).
For `CCOC(=O)c1ccccc1SC(C[N+](=O)[O-])c1ccccc1` (stereo unspecified) the value was 84.4%; for `CC(C)CC(NC(=O)OCC1c2ccccc2-c2ccccc21)C(=O)O` (stereo unspecified), 102%; for `CN1CCN(Cc2ccc(NC(=O)c3cncc(C#Cc4ccc(N)nc4)c3)cc2C(F)(F)F)CC1`, 11.8%.
